Test results reported in PubChem BioAssay (NCATS).
Several values for one entry are separate records, joined by “and”; a condition that tells them apart may be missing. Equal entries are not always repeated. Inconclusive results are not listed. A number with no mark means an inactive call. Activity calls are given as the source filed them. The call rests on the fitted dose curve; in most records, active means well fitted activation curve with a large enough effect in the signal ratio (not every such curve was filed as active); inconclusive means small, poorly fitted or top-dose-only effect, or a change in a side signal; inactive means flat fitted curve, though single readings scatter; the % refers to the signal ratio.

experiment: qHTS assay for small molecule activators of the p53 signaling pathway (AID 651743); details: HCT-116 p53RE-bla, beta-lactamase FRET ratio, 16 h; activation: hits give high values; on activation: series mostly up to about 92 µM; % of control where 0% means no effect
Description: National Center for Advancing Translational Sciences [NCATS] NIH Chemical Genomics Center [NCGC] U.S. Environmental Protection Agency [EPA] National Institutes of Environmental Health Sciences [NIEHS] National Toxicology Program [NTP] Assay Overview: p53, a tumor suppressor protein, is activated following cellular insult, including DNA damage and other cellular stresses. The activation of p53 regulates cell fate by inducing DNA repair, cell cycle arrest, apoptosis, or cellular senescence. The activation of p53, therefore, is a good indicator of DNA damage and other cellular stresses. The CellSensor p53RE-bla HCT-116 cell line (Invitrogen) contains a stably integrated beta-lactamase reporter gene under control of the p53 response elements. The activation of the report gene under culture conditions can be detected by fluorescence intensity. This cell line can be used to screen chemicals in a 1536-well plate format and to identify agonists that activate p53 signaling pathway.
Assay Protocol Summary: The p53RE-bla cells were dispensed at 4,000 cells/5 ul/well in 1536-well black wall/clear bottom plates using a Multidrop dispenser. After the assay plates were incubated at a 37 C/5% CO2 incubator for 5 hours, 23 nL of compounds dissolved in DMSO, positive controls or DMSO only was transferred to the assay plate by a pin tool. The plates were incubated at 37 C for 16 hours. After 1 uL of LiveBLAzer B/G FRET substrate was added using a Flying Reagent Dispenser, the plates were incubated at room temperature for 2 hours, and fluorescence intensity was measured by an Envision plate reader.
Potency means the concentration at half of the fitted maximal effect.

Row | Structure (SMILES) | activation | Potency
1 | CCCCCCCC1CCC(=O)O1 (stereo not given) | -2.71% | –
2 | CCCCCCCOC(=O)c1ccccc1C(=O)OCCCCCCC | -3.71% | –
3 | CC(C)Nc1nc(N)nc(Cl)n1 | -1.43% and -0.514% | –
4 | CC(=O)c1c(C)c([N+](=O)[O-])c(C(C)(C)C)c([N+](=O)[O-])c1C | 6.99% | –
5 | c1ccc2c(c1)ccc1c3ccccc3ccc21 | 0.403% | –
6 | C=C(C)C(=O)OCC[N+](C)(C)C | 0.0876% | –
7 | COc1ccccc1NC(=O)CC(C)=O | -7.86% | –
8 | CCOCCOCCOCC | -1.74% | –
9 | c1cc2ccc3ccc4ccc5cccc6c(c1)c2c3c4c56 | – | 35.5 µM (active)
10 | CCCCN(CCCC)CCCC | -3.01% | –
11 | CCCCC(CC)COC(=O)CS (stereo not given) | -0.039% | –
12 | CCCCC(CC)CN1C(=O)C2C3C=CC(C3)C2C1=O (stereo not given) | -2.19% | –
13 | COC(=O)c1ccc(I)cc1S(=O)(=O)NC(=O)Nc1nc(C)nc(OC)n1 | -2.48% | –
14 | C=C(C)C(=O)OCC(CC)(COC(=O)C(=C)C)COC(=O)C(=C)C | -3.72% | –
15 | CS/C(=N\O)C(=O)N(C)C | -0.3% | –
16 | CCCCCCCCCCCCCc1ccccc1 | 1.08% | –
17 | Cc1ccc(Cl)cc1Cl | 1.63% | –
18 | COC(=O)c1cccc(C(=O)OC)c1 | 2.13% | –
19 | CCSC(=O)N(CC(C)C)CC(C)C | -3.92% | –
20 | CCCOC(=O)NCCCN(C)C | -1.96% | –

Row | Structure (SMILES) | activation | Potency
21 | O=C=NCCCCCCN=C=O | 1.63% | –
22 | Cc1nn(C)c(Oc2ccccc2)c1/C=N/OCc1ccc(C(=O)OC(C)(C)C)cc1 | 9.47% | –
23 | C[N+](C)(C)CC(O)CCl (stereo not given) | 0.454% | –
24 | C/C=C/C/C=C\CCCCCCCCOC(C)=O | -0.736% | –
25 | CC1=CC(=O)CC(C)(C)C1 | 0.625% | –
26 | C=C(C)C(=O)OCCC[Si](OC)(OC)OC | -1.41% | –
27 | Cc1ccc(N=Nc2c(O)ccc3ccccc23)c([N+](=O)[O-])c1 | -4.13% | –
28 | C=C[Si](C)(C)O[Si](C)(C)C=C | -3.83% | –
29 | O=[N+]([O-])C(CO)(CO)CO | 7.94% | –
30 | C=CCCCCCCCCC=O | 3.83% | –
31 | c1ccc(OCCOc2ccccc2)cc1 | 2.08% | –
32 | COC(=O)c1c(Cl)nn(C)c1S(=O)(=O)NC(=O)Nc1nc(OC)cc(OC)n1 | -0.555% | –
33 | CC1(C)CC(OC(=O)CCCCCCCCC(=O)OC2CC(C)(C)NC(C)(C)C2)CC(C)(C)N1 | -2.75% | –
34 | CCCCOC(=O)/C=C\C(=O)OCCCC | 5.06% | –
35 | NNS(=O)(=O)c1ccc(Oc2ccc(S(=O)(=O)NN)cc2)cc1 | -0.745% | –
36 | CCOCCOCCOCCO | -1.32% | –
37 | CCCCCCCCCCCCCCN | 2.13% | –
38 | OCCOCCOCCOCCOCCO | 2.86% | –
39 | CCCCCC1CCC(=O)O1 (stereo not given) | 0.985% | –
40 | CCCCCCCC/C=C\CCCCCCCCCCCCC | -1.77% | –
